In PubChem BioAssay AID720597 (Broad Institute, 2013):
Potency and affinity values are given separately. The source made the active and inactive calls.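 The calls were made as follows: active = fitted half-maximal dose no more than twice the top valid tested dose, for compounds that lower signal; inconclusive = fit invalid, or curve flat with activity between -70 and -30; inactive = potency past limit, curve flat within ±30, or signal increasing.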

The compounds below were run against NAD-dependent protein deacylase sirtuin-5, mitochondrial (Homo sapiens) (UniProt Q9NXA8) (assay: blockers of sirtuin-5 peptide desuccinylation – biochemical, fluorescence imaging, cherry-pick, set 6, dose response (AID 720597;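 also: lower AMC signal can also come from blocking the trypsin step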)). Settings: Purified SirT5, succinyl-peptide-AMC/trypsin fluorescence; series mostly up to 15 µM.
Sequence of NAD-dependent protein deacylase sirtuin-5, mitochondrial (Homo sapiens) (Q9NXA8 whole entry, looked up): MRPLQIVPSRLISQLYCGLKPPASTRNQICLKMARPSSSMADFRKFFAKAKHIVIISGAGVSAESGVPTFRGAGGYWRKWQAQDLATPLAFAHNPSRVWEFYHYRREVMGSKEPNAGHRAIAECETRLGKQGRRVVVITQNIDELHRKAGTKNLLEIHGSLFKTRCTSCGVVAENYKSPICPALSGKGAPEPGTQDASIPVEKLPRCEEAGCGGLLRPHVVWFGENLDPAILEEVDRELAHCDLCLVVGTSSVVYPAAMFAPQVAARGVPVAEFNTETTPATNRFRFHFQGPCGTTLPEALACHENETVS

outcome, inactive:
O=S(=O)(c1cccs1)N1CCCCN2[C@H](CO)[C@H](c3ccc(C4=CCCCC4)cc3)[C@H]2C1
Cc1cc(C)cc(NC(=O)C2CC(=O)n3ncnc3N2)c1 (centres undefined)
O=C(NCC[C@H]1CC[C@@H](NC(=O)Nc2cc(F)ccc2F)[C@H](CO)O1)Nc1ccc(F)cc1
COc1ccc(NC(=O)Nc2ccc3c(c2)C(=O)N([C@H](C)CO)C[C@@H](C)[C@@H](CN(C)Cc2ccccc2)OCCCC[C@H](C)O3)cc1
O=C1CNC[C@H]2[C@@H](c3ccc(C4=CCCC4)cc3)[C@H](CO)N12
COc1ccccc1-c1ccc2c(c1)O[C@H](CN(C)S(=O)(=O)c1ccc(F)cc1)[C@@H](C)CN([C@@H](C)CO)S2(=O)=O
COc1cccc(NC(=O)N(C)C[C@@H]2OCc3cn(nn3)CCCC(=O)N([C@H](C)CO)C[C@H]2C)c1
O=C(NCC[C@H]1CC[C@@H](NC(=O)C2CC2)[C@@H](CO)O1)c1cc(Cl)cc(Cl)c1
O=S(=O)(c1ccc(F)cc1)N1CCCCN2[C@@H](CO)[C@H](c3ccc(-c4ccccc4F)cc3)[C@@H]2C1
COc1ccc(S(=O)(=O)N(C)C[C@H]2OCCCC[C@@H](C)Oc3ccc(NS(=O)(=O)c4ccc(F)cc4)cc3C(=O)N([C@H](C)CO)C[C@H]2C)cc1
C[C@H]1CN([C@@H](C)CO)C(=O)c2cc(C#CC3CCCCC3)cnc2O[C@@H]1CN(C)S(=O)(=O)c1cccc(F)c1
COc1ccccc1C(=O)Nc1ccc2c(c1)C(=O)N(C)[C@H]1CC[C@H](CC(=O)Nc3cccc(C(C)C)c3)O[C@@H]1CO2
C[C@H]1CCCCO[C@H](CN(C)Cc2ccc(C(F)(F)F)cc2)[C@@H](C)CN([C@@H](C)CO)C(=O)c2cc(NS(=O)(=O)c3ccc(Cl)cc3)ccc2O1
O=C(NCC[C@@H]1CC[C@H](NS(=O)(=O)c2cccc(F)c2)[C@H](CO)O1)C1CCOCC1
C[C@@H]1CN([C@@H](C)CO)S(=O)(=O)c2ccc(/C=C/c3ccccc3)cc2O[C@H]1CN(C)C(=O)c1ccc2c(c1)OCO2
COc1ccc(S(=O)(=O)Nc2ccc3c(c2)C(=O)N([C@H](C)CO)C[C@@H](C)[C@@H](CN(C)Cc2ccc(Cl)c(Cl)c2)O3)cc1
C[C@@H]1CN([C@@H](C)CO)C(=O)c2cccc(NS(=O)(=O)c3cn(C)cn3)c2O[C@H]1CN(C)C(=O)Nc1cccc2ccccc12
C[C@H](CO)N1C[C@H](C)[C@@H](CN(C)Cc2ccc(Cl)c(Cl)c2)OCCCC[C@H](C)Oc2ccc(NS(=O)(=O)c3cccs3)cc2C1=O
C[C@@H]1CN([C@H](C)CO)S(=O)(=O)c2ccc(C3=CCCCC3)cc2O[C@H]1CN(C)C(=O)Nc1ccc2c(c1)OCO2
COc1ccc(S(=O)(=O)Nc2ccc3c(c2)C(=O)N([C@@H](C)CO)C[C@@H](C)[C@@H](CN(C)Cc2ccc(Oc4ccccc4)cc2)O3)cc1
COc1ccc([Si](C)(C)[C@H]2[C@H](CCn3cc([C@H](O)c4ccccc4)nn3)O[C@@]3(C(=O)N(Cc4cccc(N5CCOC5=O)c4)c4ccccc43)[C@@H]2C)cc1
CN(C)C(=O)c1cccc(-c2ccc([C@H]3[C@H](CO)N4CCCCN(S(C)(=O)=O)C[C@@H]34)cc2)c1
O=C(NCC[C@@H]1CC[C@H](NC(=O)C2CC2)[C@H](CO)O1)c1cc(Cl)cc(Cl)c1
COc1ccc(S(=O)(=O)Nc2ccc3c(c2)C(=O)N([C@@H](C)CO)C[C@@H](C)[C@H](CN(C)Cc2ccc(Oc4ccccc4)cc2)O3)cc1
C[C@@H]1CN([C@@H](C)CO)C(=O)Cc2cc(NS(=O)(=O)c3ccc(F)cc3)ccc2O[C@@H]1CN(C)Cc1ccc(C(F)(F)F)cc1
C[C@H]1CN([C@@H](C)CO)S(=O)(=O)c2ccc(C#Cc3ccc(F)cc3)cc2O[C@@H]1CN(C)S(=O)(=O)c1ccc(F)cc1
C[C@@H]1CN([C@H](C)CO)C(=O)c2cc(N(C)C)ccc2O[C@H]1CN(C)C(=O)Nc1ccc(F)cc1
Cc1ccc(CN(C)C[C@@H]2OCc3cnnn3CCCC(=O)N([C@H](C)CO)C[C@@H]2C)cc1
CNC[C@@H]1Oc2ccc(NC(=O)Nc3ccc(F)cc3)cc2CC(=O)N([C@@H](C)CO)C[C@H]1C
